NTR1 ag: agonists of human neurotensin receptor NTR1; P30989; NTR1-U2OS beta-arrestin-GFP spot imaging, agonist mode; activation, % at 20 µM; 330,000 tested, 0.17% active; AID 493036;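 active = activation at or above 40% of the spot to cytoplasm intensity ratio, with at least 20 cells analyzed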;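 also: 0% = DMSO without peptide and 100% = 100 nM NTR1 peptide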
Target sequence (P30989 whole entry, looked up): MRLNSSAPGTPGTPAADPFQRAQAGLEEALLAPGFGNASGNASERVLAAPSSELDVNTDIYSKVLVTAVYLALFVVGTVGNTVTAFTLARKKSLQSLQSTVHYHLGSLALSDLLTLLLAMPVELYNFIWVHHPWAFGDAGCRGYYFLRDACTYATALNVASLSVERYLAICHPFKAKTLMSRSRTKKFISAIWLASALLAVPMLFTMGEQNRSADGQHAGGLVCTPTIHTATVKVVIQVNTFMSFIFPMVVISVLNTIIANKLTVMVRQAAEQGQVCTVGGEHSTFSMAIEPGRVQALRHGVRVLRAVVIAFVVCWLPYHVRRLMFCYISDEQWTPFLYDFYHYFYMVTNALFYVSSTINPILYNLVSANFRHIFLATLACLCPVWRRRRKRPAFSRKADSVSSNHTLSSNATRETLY
HIF activator: HIF pathway transcriptional activation; U2OS HRE-luciferase reporter, luminescence; normalized: DMSO 0%, desferrioxamine 100%; 300,000 tested, 0.32% active; activation, % at 7.5 µM (by protocol);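 active = mean activation of at least 10% of the iron chelator positive control signal, with at least half of replicates also reaching 10%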
Platelet DG rel: platelet dense granule release activity. human platelet-rich plasma, SFLLRN dense granule ATP release, luminescence. inhibition, %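 (compounds screened at 7.5 µM in platelet-rich plasma)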. 300,000 tested, 0.22% active;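 active = mean replicate score, as percent of positive control, at or above 50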
* marks the source's active call; other numbers are inactive results. Most compounds without a hit are left out; they make up all but 0.63% or so of the library.

Results for Oc1ccc(N=Nc2ccc3ccccc3c2)cc1 ?
NTR1 ag: 11; HIF activator: -19; Platelet DG rel: 54*

What do the screens show for `COC(=O)c1sc(NC(=O)c2c(-c3ccccc3)noc2C)nc1C`?
NTR1 ag: 0; HIF activator: -1; Platelet DG rel: 10

Results for COc1cccc(/C=N/NC(=O)CSc2ccccc2C)c1O ?
NTR1 ag: 3; HIF activator: 12*; Platelet DG rel: -9

Results for O=C(/C=C/Nc1ccccc1F)c1ccc(Br)cc1 ?
HIF activator: 0; Platelet DG rel: 2

Results for CC1=NN2C(=N)/C(=C\c3cc(C)n(Cc4ccccc4)c3C)C(=O)N=C2S1 ?
NTR1 ag: -1; HIF activator: 55*; Platelet DG rel: -5

Results for Cn1c(-c2cnn(-c3ccccc3)c2N)n[nH]c1=S ?
NTR1 ag: 1; HIF activator: 0; Platelet DG rel: 61*

What do the screens show for `O=C(COc1ccccc1Cl)Nc1cccnc1`?
NTR1 ag: -1; HIF activator: 4; Platelet DG rel: 4

How did COc1cc(-c2nnc(COC(=O)c3nn(CC(C)C)c(=O)c4ccccc34)o2)cc(OC)c1OC do in these assays?
NTR1 ag: 2; HIF activator: 1; Platelet DG rel: 4

How did Cc1noc(C)c1COC(=O)c1ccc(S(=O)(=O)N2CCCCC2)cc1 do in these assays?
NTR1 ag: 0; HIF activator: 0; Platelet DG rel: 3

How did COc1ccc(Cn2c(-c3ccc(OC)cc3)nc3c(c(=O)c4ccccc4n3C)c2=O)cc1 do in these assays?
NTR1 ag: 36; HIF activator: 0; Platelet DG rel: -25

What do the screens show for `CCOc1cc(/C=N/NC(=O)N/N=C/c2ccc(O)c(OCC)c2)ccc1O`?
NTR1 ag: 0; HIF activator: 6; Platelet DG rel: 58*

Results for CCCC(=O)NC(c1cccs1)c1cc([N+](=O)[O-])c2cccnc2c1O (stereo not given) ?
HIF activator: -33; Platelet DG rel: -8

Results for Oc1ccc(/C=N/NC(=S)Nc2cccnc2)cc1 ?
NTR1 ag: 0; HIF activator: 1; Platelet DG rel: 10

Results for COc1cc(/C=N/NC(=O)/C(=C/c2ccccc2)CCO)ccc1O ?
NTR1 ag: 0; HIF activator: -1; Platelet DG rel: 56*

How did Oc1c(C(c2cccs2)N2CCN(c3ccccc3)CC2)ccc2cccnc12 (stereo not given) do in these assays?
NTR1 ag: 21

What do the screens show for `CC(C)c1ccc(CN2CCN(S(=O)(=O)c3ccc(Cl)s3)CC2)cc1`?
NTR1 ag: 1

What do the screens show for `CCOC(=O)C1=C(C)NC(C)=C(C(=O)OCC)C1/C=C/c1ccccc1OC`?
NTR1 ag: 14; HIF activator: -1; Platelet DG rel: 12

How did Cc1ccc(CN(C)c2nc(-c3cccnc3)nc3ccccc23)o1 do in these assays?
NTR1 ag: 2; HIF activator: -1; Platelet DG rel: 1

How did Brc1ccc(-c2ccc(/C=N/Nc3nc(N4CCOCC4)nc(N4CCOCC4)n3)o2)cc1 do in these assays?
NTR1 ag: 14; HIF activator: -1; Platelet DG rel: 1

What do the screens show for `COc1ccc(C(=O)CCNc2ccc(F)cc2)cc1`?
NTR1 ag: -1; HIF activator: 14*; Platelet DG rel: -15

What do the screens show for `COc1ccc2cc3c(N)nn(C(=O)Cc4ccccc4OC)c3nc2c1`?
NTR1 ag: 11; HIF activator: 0; Platelet DG rel: -7

Results for CCC(=O)NC(c1ccccc1OC)c1ccc2cccnc2c1O (stereo not given) ?
NTR1 ag: 1; HIF activator: 35*; Platelet DG rel: 1

What do the screens show for `Cc1ccc(S(=O)(=O)N/N=C/c2cccc([N+](=O)[O-])c2)cc1`?
NTR1 ag: 0; HIF activator: 0; Platelet DG rel: 9

Results for CCCCNC(=S)N1CCn2cccc2C1c1ccc(F)cc1 (stereo not given) ?
NTR1 ag: 1; HIF activator: 0; Platelet DG rel: -8

How did Fc1ccc(F)c(NC2=NCCCCC2)c1 do in these assays?
NTR1 ag: 1; HIF activator: 0; Platelet DG rel: 0

What do the screens show for `CCN(CCn1cccn1)Cc1cn[nH]c1-c1ccc(-c2ccccc2)cc1`?
NTR1 ag: 0; HIF activator: 0; Platelet DG rel: 0

What do the screens show for `S=C(Nc1cc(Cl)cc(Cl)c1)NC1CCN(Cc2ccccc2)CC1`?
NTR1 ag: 52*; HIF activator: -2; Platelet DG rel: 6

Results for O=C(CCc1ccccc1)NC(c1cccs1)c1cc(Cl)c2cccnc2c1O (stereo not given) ?
HIF activator: 102*; Platelet DG rel: 5

What do the screens show for `Cc1nc2sccn2c(=O)c1S(=O)(=O)NCc1ccccc1`?
NTR1 ag: -2; HIF activator: 0; Platelet DG rel: 2

Results for Cc1cccc(N2CCN(c3ccc(N4C(=O)CCCC4=O)cc3[N+](=O)[O-])CC2C)c1 (stereo not given) ?
NTR1 ag: 0; HIF activator: 79*; Platelet DG rel: 7

What do the screens show for `O=C(/C=C/c1ccc(O)c(O)c1)c1ccccc1O`?
NTR1 ag: 21; HIF activator: 5; Platelet DG rel: 70*

Results for COc1ccc(NC(=O)CCS(=O)(=O)c2ccc3c(c2)CCCN3C(C)=O)cc1Cl ?
NTR1 ag: -1; HIF activator: 0; Platelet DG rel: -2

What do the screens show for `CCC1Oc2ccccc2N(CC(=O)NCCc2ccc(OC)c(OC)c2)C1=O` (stereo not given)?
NTR1 ag: -1; HIF activator: 1; Platelet DG rel: 5

What do the screens show for `O=C(Nc1ccc(N2CCCCC2)cc1)c1ccccn1`?
NTR1 ag: 2; HIF activator: -3; Platelet DG rel: 75*

How did Cc1ccc(-n2c(C)cc(/C=c3/sc4nc5ccccc5n4c3=O)c2C)cc1 do in these assays?
NTR1 ag: 0; HIF activator: -1; Platelet DG rel: 61*

How did Cc1ccc(Nc2c(-c3ccccn3)nc3ccc(C)cn23)cc1 do in these assays?
NTR1 ag: 10; HIF activator: 122*; Platelet DG rel: 0

How did Cc1cc(Cl)n2c(nc3cc(F)c(F)cc32)c1C#N do in these assays?
HIF activator: 9.5*; Platelet DG rel: -1

What do the screens show for `O=C(CNCc1ccccc1)NC1C2CC3CC(C2)CC1C3` (stereo not given)?
NTR1 ag: -1; HIF activator: 2; Platelet DG rel: 4

How did COc1ccc(CC(=O)Nc2cc(C)c3c(=O)oc4ccccc4c3n2)cc1 do in these assays?
NTR1 ag: 8; HIF activator: 0; Platelet DG rel: 3

What do the screens show for `CC1(c2ccccc2)NC(=O)N(CC(=O)Nc2ccc(S(=O)(=O)Nc3ncccn3)cc2)C1=O` (stereo not given)?
NTR1 ag: 1; HIF activator: 1; Platelet DG rel: 4

Results for CC(=O)NN1C(=O)c2ccc(Oc3ccc([N+](=O)[O-])cc3)cc2C1=O ?
NTR1 ag: 2; HIF activator: -1; Platelet DG rel: -2

What do the screens show for `O=C(CSc1nc2c(c(=O)[nH]1)CCC2)Nc1ccc(F)cc1`?
NTR1 ag: 0; HIF activator: 0; Platelet DG rel: 3

How did COc1cccc(/C=N/NC(=O)c2nc(-c3ccccc3)cc(-c3ccccc3)n2)c1O do in these assays?
NTR1 ag: 1; HIF activator: 11*; Platelet DG rel: 9

High-throughput results as filed in PubChem BioAssay.
